# Only some compounds are listed: those with a hit (about 4% of all), similar ones and a draw of the others.
# FBA Mtb inh: Mtb FBA enzyme inhibitors, primary screen, biochemical, fluorescence, strain H37Rv. actives 2.3% (n = 360,000). Fructose-bisphosphate aldolase (Mycobacterium tuberculosis (strain ATCC 25618 / H37Rv)), …. purified M. tuberculosis FBA, fluorescence read-out. inhibition, % at 1 µM; in the data active = inhibition above about 27%;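 also: 0% = vehicle and 100% = reference inhibitor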
# Target sequence (P9WQA3 whole entry, looked up): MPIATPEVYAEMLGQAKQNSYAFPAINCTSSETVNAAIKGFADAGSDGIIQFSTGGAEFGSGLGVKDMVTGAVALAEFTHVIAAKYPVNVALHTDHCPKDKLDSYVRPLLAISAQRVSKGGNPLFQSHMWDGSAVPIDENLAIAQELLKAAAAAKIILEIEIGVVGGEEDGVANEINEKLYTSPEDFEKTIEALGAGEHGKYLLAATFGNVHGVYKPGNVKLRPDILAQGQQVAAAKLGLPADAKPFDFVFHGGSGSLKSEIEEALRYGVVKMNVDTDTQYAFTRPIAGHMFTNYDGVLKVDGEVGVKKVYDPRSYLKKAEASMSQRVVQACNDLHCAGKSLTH
# MazEF act: activators of E. coli MazEF toxin-antitoxin RNase, primary screen, biochemical, fluorescence, uHTS. actives 0.32% (n = 350,000). Endoribonuclease toxin MazF (Escherichia coli (strain K12)), P0AE70. FAM/BHQ RNA-DNA oligo cleavage fluorescence, 5 h. activation, % at 20 µM. AID 504720, 2011; in the data active = activation above about 50%
# Target sequence (P0AE70 whole entry, looked up): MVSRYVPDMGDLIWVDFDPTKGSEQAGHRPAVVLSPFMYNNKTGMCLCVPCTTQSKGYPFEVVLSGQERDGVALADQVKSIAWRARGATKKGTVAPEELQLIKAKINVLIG
# Mtb bLac sens: beta-lactam sensitization of Mtb H37Rv, H37Rv; actives 0.27% (n = 330,000); M. tuberculosis H37Rv growth with meropenem, percent inhibition; inhibition, % at 25 µM; call rule not given here;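 also: growth measured after seven days incubation then overnight dye step; 0% = bacteria only wells and 100% = bacteria with antibiotic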
# CCHF vOTU inh: CCHFV vOTU protease inhibitors, primary screen, biochemical, Pep-AMC substrate, fluorescence; Crimean-Congo hemorrhagic fever virus L polyprotein viral ovarian tumor (vOTU) protease …; inhibition, % at 11.5 µM; actives 0.55% (n = 370,000); AID 651958, 2012; also: 0% = vehicle wells with enzyme and 100% = no enzyme wells
# GDH-TPI inh: GDH-TPI coupling enzyme inhibitors, primary screen, artefact control for M. tuberculosis FBA inhibitor project, biochemical, absorbance, full deck | inhibition, % at 4.8 µM | AID 588335, 2011 | GDH-TPI coupled enzyme counterscreen, NADH absorbance | actives 1.2% (n = 360,000);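 also: 0% = DMSO wells and 100% = wells lacking the enzyme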
# * = called active by the depositor; ? = inconclusive; / = no result shown; + = active, no number. Rule as the data show it, unless noted: active = inhibition above about 30%; inactive = the rest.
SMILES,FBA Mtb inh,MazEF act,Mtb bLac sens,CCHF vOTU inh,GDH-TPI inh
COc1ccccc1N=c1oc2cc(O)ccc2cc1C(N)=O,+,-3.6,67.1,-215.3,-0.6
CC(c1c[nH]c2ccccc12)c1cn(C)c2ccccc12 (centres undefined),/,/,/,0.8,/
C/C(=N\NC(=O)c1ccccc1)c1c(O)n(C2CCCCC2)c(=O)[nH]c1=O,-0.8,8.3,?,4.7,37.9*
COC(=O)c1ccc(S(=O)(=O)c2ccc(Cl)cc2)c(N)c1,114.7*,0.2,-0.6,-181.4,2.9
C=CCNC(=O)/C(=C\C=C\c1ccccc1)NC(=O)c1ccc(OCCCC)cc1,3.2,-0.8,27.0,13.9,35.3*
O=C(COc1ccccc1F)c1ccc(O)cc1O,-2.2,9.2,-15.7,14.9,50.3*
O=S(=O)(Cc1ccccc1)NCc1cccnc1,0.4,2.6,?,-4.4,9.6
COc1cccc(-c2nc3ccccc3s2)c1O,5.6,4.8,-5.7,12.2,-3.2
CC(C)(C)C(=O)Nc1ccc(S(=O)(=O)N2CCCC2)cc1,182.3*,-3.0,-4.3,0.0,5.6
COc1cc(-c2nnc(SCC(=O)N3C(C)CCCC3C)o2)cc(OC)c1OC (centres undefined),/,/,/,0.3,/
COc1ccc(/C=C(\NC(=O)/C=C/c2ccco2)C(=O)NCCc2nc3ccccc3[nH]2)cc1,-0.3,-1.6,88.9,-5.8,37.1*
N=C1SCC(=O)N1c1ncc(Cc2ccc(F)cc2)s1,0.8,2.9,89.9,-1.4,31.4*
COc1ccc(/C=C/c2cc(=O)c3cc(Cl)ccc3o2)cc1,-1.2,54.2*,?,3.2,11.5
C/C(=N\NC(=O)c1ccccc1Cl)c1c(O)n(C2CCCCC2)c(=O)[nH]c1=O,-6.2,2.7,8.0,23.5,37.1*
CCN(CC)c1ccc(/C=N/NC(=O)c2cccc(S(=O)(=O)N3CCOCC3)c2)c(O)c1,-8.4,-9.3,1.7,7.7,18.3
COc1ccc(S[C@]2(C(=O)N3CCOCC3)CC(=O)N(C(=O)C3CC3)[C@@H]2c2ccc(OC)cc2)cc1,/,/,/,-7.1,/
O=C(Nc1ccc(F)cc1)Nc1c(-c2ccccc2)nc2ncccn12,/,/,/,-9.0,/
O=C(O)c1cc(N/N=C/c2ccc(N3CCOCC3)cc2)ccc1Cl,2.3,-19.3,-7.8,1.6,68.8*
O=C(N/N=C/c1cccc([N+](=O)[O-])c1)c1cnccn1,0.9,4.4,-4.4,-3.8,15.5
COc1ccc(NC2CCCN(C(=O)C3=NN(C)C(=O)CC3)C2)cc1OC (centres undefined),-1.9,11.5,2.6,13.0,6.5
COCCNc1nc(Nc2ccc(C(=O)OC)cc2)c2sccc2n1,5.0,/,/,-4.1,31.0*
COC(=O)[C@]1(Cc2ccccc2)N[C@H](c2ccc(-c3cc(C(C)=O)cs3)cc2)[C@@H]2C(=O)N(C)C(=O)[C@@H]21,7.7,5.8,14.9,10.6,34.4*
CN(CCO)c1cccc2c1S(=O)(=O)N(Cc1cn(Cc3cccc(F)c3)nn1)Cc1ccccc1O2,/,/,/,1.7,/
Cc1ccc(S(=O)(=O)N(C)C)cc1NC(=S)NC(=O)C12CC3CC(CC(C3)C1)C2,7.1,-10.0,-6.9,-4.5,-12.2
COC(=O)CCCC1=CC2=C(c3ccccc3)C(=O)C(C)(OC(=O)C3CCCC3)C(=O)C2=CN1CCc1c[nH]c2ccccc12 (centres undefined),-7.3,53.8*,23.6,15.5,4.3
SMILES,FBA Mtb inh,MazEF act,Mtb bLac sens,CCHF vOTU inh,GDH-TPI inh
Cc1ccc(/C=N/NC(=O)c2cccc3ccccc23)o1,-1.1,3.9,0.7,18.6,11.9
O=C(CSc1nc2ccccc2nc1N1CCOCC1)NCc1ccc(Cl)cc1Cl,/,/,/,0.9,/
Cc1cc(C=O)c(O)cc1O,-4.7,-3.8,3.9,14.8,52.2*
O=C(Nc1ccc2c(c1)C(=O)N(c1ccccc1)C2=O)c1cccs1,0.2,-14.5,9.5,-6.3,-0.6
COc1ccc(C(=O)OC(C)CN2CCOCC2)cc1OC (centres undefined),121.4*,-0.5,-0.3,3.7,5.0
COc1cc(/C=C(\C#N)C(=O)c2ccc(O)c(O)c2)cc(I)c1O,-5.5,-153.6,9.6,16.6,54.6*
N#C/C(=C\c1ccc[nH]1)C(=O)N1CCCCC1,-0.2,2.2,-4.4,2.6,31.4*
Cc1ccc(-n2nc3c(c2NC(=O)c2ccc(F)c(F)c2)CS(=O)(=O)C3)cc1,3.5,-2.3,?,15.9,11.4
O=c1oc2ccccc2cc1-c1cn2ccccc2n1,3.8,-13.6,6.5,-9.3,29.9
CCN(C(=O)COC(=O)c1ccccc1NCCO)c1cccc2ccccc12,113.6*,-7.1,-6.3,-131.9,4.1
C[C@@H]1ON(C)[C@H]2C[C@H]3c4cc(N5CCN(C)CC5)ccc4CCN3C[C@@H]12,/,/,/,-7.4,/
O=C(c1cccs1)N1CCN=C1SCc1ccccc1F,0.2,3.9,0.2,7.2,6.1
Cc1cc(C)n(-c2nc3ccccc3nc2Nc2ccc3c(c2)OCO3)n1,1.2,-8.3,1.0,-4.7,-1.4
COC(=O)[C@]12C[C@H](CC(=O)NCc3cccc4ccccc34)C(=O)N(Cc3ccco3)C1=C[C@H](COCc1ccccc1)O[C@@H]2C,/,/,/,17.4,/
O=C(NCCO)c1ccc(-c2cnc3cccnn23)cc1,+,/,/,-168.7,10.6
Cc1c(C)c(C)c2[nH]c(-c3ccc4c(c3)OCO4)nc2c1C,173.2*,-0.2,97.0,/,3.2
COc1ccc(/C=C(\NC(=O)c2cccs2)C(=O)Nc2ccccc2C)cc1OC,-0.1,0.5,-0.2,-3.6,38.3*
Cc1cccc(-n2c(O)c(C=NC3CCS(=O)(=O)C3)c3ccccc3c2=O)c1C (centres undefined),1.6,0.7,-1.4,16.0,31.0*
C[N+](C)(C)CCC(=O)N1C/C(=C/c2ccccc2)C(=O)/C(=C\c2ccccc2)C1,0.1,10.9,/,-2.2,40.5*
COc1ccc(OC)c(-n2c(N)c(C(=O)NCC3CCCO3)c3nc4ccccc4nc32)c1 (centres undefined),4.5,6.8,/,4.1,3.4
CC(=O)Nc1ccc(S(=O)(=O)N2CCCC2)cc1,-0.8,-4.1,0.2,10.7,5.7
COc1cc([C@H]2Oc3cc([C@H]4Oc5cc(O)cc(O)c5C(=O)[C@@H]4O)ccc3O[C@@H]2CO)ccc1O,5.3,-5.4,-1.9,11.7,33.7*
BrC(=C\c1ccccc1)/C=N/Nc1ccc2nncn2n1,-1.1,32.7,-2.8,4.1,32.2*
CNc1cccc(-c2ccc(C(=O)N3CCOCC3)cc2)n1,10.3,/,/,-7.7,15.5
O=S1(=O)CCN2C=Nc3sc4c(c3C2=N1)CCCC4,-2.6,0.2,-4.2,7.3,3.5
COc1ccc(/C=C(/NC(=O)/C=C/c2ccccc2)C(=O)NCCCCCC(=O)O)cc1,1.5,-0.1,-2.8,0.6,32.5*
CC(=O)Nc1ccc(S(=O)(=O)Nc2nc3ccccc3nc2Cl)cc1,-1.0,-1.2,0.5,-1.4,-2.9

# Screening results (PubChem)
